In test [1] the target is Aldehyde dehydrogenase, mitochondrial (Homo sapiens) (UniProt P05091). The experiment in a line: qHTS for Inhibitors of the Aldehyde Dehydrogenase Family (ALDH2) Primary screen (AID 2061308). Also: nearly all actives have a fitted effect of over 55% in size. Background: Quantitative high-throughput screening tests each substance at several concentrations.
Test [2] addresses Retinaldehyde dehydrogenase 3 (Homo sapiens) (UniProt P47895). Kind of test: qHTS for Inhibitors of the Aldehyde Dehydrogenase Family (ALDH1A3) Primary screen (AID 2061315).

Inconclusive results are not listed. A call without a number means that no potency is given here. The source made the active and inactive calls. Calls follow the shape of the dose curve; as a rule, active = well fitted curve in the direction sought with a large enough effect; inconclusive = small, poorly fitted or top-dose-only effect, or another doubt; inactive = no such curve, though single readings can be large; an effect the other way counts as inactive or inconclusive.

`O=Cc1nc(Nc2cc(F)cc(F)c2)nc(NC2CCCC2)n1`: the Potency entry in test [1] and in test [2] was “inactive” in each case.

For the compound `Cn1nnnc1Sc1ncnc2scc(-c3ccccc3[N+](=O)[O-])c12`, the Potency result in test [1] and in test [2] was “inactive” in each case.

In the case of `CCCn1c(-c2ccc(F)cc2)nc2c(N3CCCN(Cc4ccccc4)CC3)nc(C)nc21`, the Potency result in test [1] and in test [2] was “inactive” in each case.

Consider `Cc1ccc(CNc2ncnc3ccc(-c4ccc5c(c4)OCO5)cc23)o1`, for which the Potency result in test [1] and in test [2] was “inactive” throughout.

Consider `CC(C)CC(=O)c1c(O)cc2c(c1O)C(CC(C)C)C1=C(O2)C(C)(C)C(=O)C(C)(C)C1=O` (stereo not drawn), for which the Potency entry in test [1] and in test [2] was “inactive” in each case.

`Cc1c(C(=O)O)[nH]c2c1C(=O)CCC2`: the Potency result in test [1] and in test [2] was “inactive” each time.

Take `CCn1c(-c2nonc2N)nc2c(C#CCO)ncc(OCCCN)c21`: the Potency result in test [1] and in test [2] was “inactive” each time.

As to `N/C(=N\c1nnc(-c2ccncc2)s1)Nc1ccc(F)c(C(F)(F)F)c1`, the Potency entry in test [1] and in test [2] was “inactive” in each case.

Regarding `N#Cc1nc(-c2cccc3ccccc23)oc1NCC#CCOC(=O)c1cccs1`, the Potency result in test [1] and in test [2] was “inactive” throughout.

Turning to `Cc1cc2c(s1)c1cnn(Cc3ccc(F)c(Cl)c3)c(=O)c1n2C`, the Potency result in test [1] and in test [2] was “inactive” each time.

Regarding `Cn1c2cc(B(O)O)sc2c2cnn(Cc3ccccc3F)c(=O)c21`, the Potency entry in test [1] and in test [2] was “inactive” each time.

Consider `Cc1ccccc1C(=O)N1CCc2cc(-c3nc(NC(=O)c4ccc5c(c4)OCO5)sc3C)ccc21`, for which the Potency entry in test [1] and in test [2] was “inactive” throughout.

Regarding `CNC(=O)c1ccc(-c2cnc3cnc(C(=O)N(C)c4ccc(Cl)cc4)cn23)cc1`, the Potency result in test [1] and in test [2] was “inactive” in each case.

In the case of `CCOC(=O)c1ccc(-n2cnc3c(c2=N)C(c2cccc(OC)c2)c2c(ccc4ccccc24)O3)cc1` (stereo not drawn), the Potency result in test [1] and in test [2] was “inactive” in each case.
